Most compounds without a hit are left out; they make up all but 7.3% or so of the library.
NIH3T3 tox: NIH 3T3 cell cytotoxicity; Potency, µM (top dose mostly 96.7 µM), for the others: at the top dose activity change, negative = cytotoxicity, hits mostly inhibitors; NIH 3T3 viability, CellTiter-Glo ATP luminescence, 48-72 h; hit rate 4.3% among 94,000; also: potency is read from the fitted curve at half-maximal effect; nearly all actives have a fitted effect of over 55% in size
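Cytotoxicity is measured as loss of cellular ATP: NIH 3T3 cells (400/well) are exposed to compound for 48 or 72 hr at 37 °C, then CellTiter-Glo luminescence is imaged after 10 min at room temperature.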
HEK cytotox: cytotoxic compounds in HEK 293 cells; HEK 293 viability, ATP luminescence (CellTiter-Glo), 48-72 h; Potency, µM (titrated, usually from 115 µM), for inactives: top-dose activity change, negative = cytotoxicity, actives largely listed as inhibitors; hit rate 6.6% among 94,000; also: potency is read from the fitted curve at half-maximal effect; nearly all actives have a fitted effect of over 60% in size
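Pintool-delivered compounds were incubated with HEK 293 cells (250 cells/well) at 37 degree Celsius for 48 or 72 hr. ATP-dependent luminescence (CellTiter-Glo) then reported remaining viable cells.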
IP6K1 inhibitor: inhibitors of human IP6K1; Q92551; IP6K1 kinase, ADP-Glo luminescence, 2 h; hits give low values; activity change, % (series mostly up to about 58 µM); hit rate 0.81% among 140,000; AID 1645851; in the data active = activity change below about -25%
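ADP-Glo luminescence measures ADP made by human IP6K1 during a 2 h RT reaction with ATP/IP6 (mix at 1.3 mM/130 uM); top library doses 57.5 and 19.1 uM final.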
SNCA expr inhib: reduces expression of the alpha-synuclein gene; HEK-293 SNCA-luciferase knock-in, luminescence, 24 h; Potency, µM (top dose mostly 57.2 µM), for the others: top-dose activity change, negative = inhibition, hits mostly inhibitors; hit rate 0.17% among 140,000; AID 1671194;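 also: potency is read from the fitted curve at half-maximal effect; plate controls were DMSO cells for no effect and cell-free wells for full effect; nearly all actives have a fitted effect of over 45% in size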
FLuc inh: blocks purified firefly luciferase enzyme activity. P08659. purified P. pyralis luciferase, luminescence, biochemical. Potency, µM (titrated, usually from 115 µM), usual class: inhibitors. hit rate 2.5% among 76,000. AID 1347043; also: potency is read from the fitted curve at half-maximal effect; nearly all actives have a fitted effect of over 65% in size
Target sequence (P08659 whole entry, looked up): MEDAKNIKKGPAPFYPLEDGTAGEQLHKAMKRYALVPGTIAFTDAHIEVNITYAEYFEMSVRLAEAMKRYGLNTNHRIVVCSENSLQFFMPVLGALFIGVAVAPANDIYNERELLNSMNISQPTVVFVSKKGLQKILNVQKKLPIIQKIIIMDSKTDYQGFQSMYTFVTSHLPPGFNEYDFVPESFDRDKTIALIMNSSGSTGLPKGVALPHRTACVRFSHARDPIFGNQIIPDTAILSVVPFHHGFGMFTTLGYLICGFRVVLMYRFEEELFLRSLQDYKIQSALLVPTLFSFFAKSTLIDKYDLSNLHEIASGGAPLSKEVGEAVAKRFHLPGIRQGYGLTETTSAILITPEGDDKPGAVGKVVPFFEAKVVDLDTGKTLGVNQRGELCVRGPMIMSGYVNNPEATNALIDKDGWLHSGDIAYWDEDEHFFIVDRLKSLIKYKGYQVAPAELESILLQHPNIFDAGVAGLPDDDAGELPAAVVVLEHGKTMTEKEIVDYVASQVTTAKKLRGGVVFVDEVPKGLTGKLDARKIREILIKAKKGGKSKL
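Luminescence read by CCD imaging after purified firefly luciferase (10nM final) was added to substrate buffer holding 10uM D-luciferin and 10uM ATP, pH 7.5, pre-dosed with compound.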
HEK293 viab: counter-screen for SNCA expression inhibitors: cell viability. HEK-293-SNCA-luc viability, GF-AFC fluorescence, 24 h. Potency, µM (series often up to 57.1 µM), for inactives: at the top dose activity change, negative = cytotoxicity, usual class: cytotoxic. hit rate 0.12% among 150,000;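 also: potency is read from the fitted curve at half-maximal effect; 0% = DMSO-treated cells and -100% = medium-only wells without cells; nearly all actives have a fitted effect of over 30% in size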
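HEK-293-SNCA-luc cells (1500/well) plated 24 h, then exposed 24 h to a dilution series; GF-AFC added 30 min at 37C, fluorescence 405/540 nm; normalised to medium-only and DMSO wells, Hill fit.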
* hit, by the source's call; i = inactive; ? = inconclusive; nt = not tested or not shown; [ ] = dose if it differs, or a comment. Unless noted, calls follow the shape of the dose curve; as a rule, active = well fitted curve in the direction sought with a large enough effect; inconclusive = small, poorly fitted or top-dose-only effect, or another doubt; inactive = no such curve, though single readings can be large; an effect the other way counts as inactive or inconclusive. Unless noted, % is scaled to controls: 0 for no effect and ±100 for the full control effect.

SMILES	NIH3T3 tox	HEK cytotox	IP6K1 inhibitor	SNCA expr inhib	FLuc inh	HEK293 viab
Cc1ccc(C(=O)NCCn2cccc2-c2nc(-c3ccc4c(c3)OCO4)no2)cc1	-11%	-22%	7	63%	?	-13%
Cc1ccc(Nc2ccnc(N3CCC(NC(=O)c4cccc(Cl)c4)CC3)n2)cc1	40µM*	?	-11	-29%	nt	-8%
O=C1CN(Cc2ccc(-c3cc(F)cc(F)c3)cc2)CCN1c1nccc(Cl)n1	?	45µM*	-17	36%	i	0%
O=C(NC1CCCN(c2cc(-c3ccccc3)[nH]n2)C1)c1c[nH]c2ccccc12 (configuration not stated)	?	?	10	15%	40µM*	-8%
CCC(O)c1cc2n(n1)CCN(C(=O)c1ccc(-c3ccccc3)n1C)C2 (configuration not stated)	?	32µM*	6	-8%	i	-7%
CCN1c2cc(C(=O)Nc3ccc(C(=O)OC)cc3)ccc2C(=O)N2CCCCCC21 (configuration not stated)	?	45µM*	19	1%	i	7%[12.5 µM]
O=C1Nc2ccccc2CN(CC2CCCCC2)C12CCNCC2	?	35µM*	-24	2%	nt	-24%
Cc1ccc(-n2c(C3CCN(C(=O)c4ccc(C)nc4)CC3)n[nH]c2=O)cc1	25µM*	2%	2	6%	i	-7%
COc1cccc(N2C(=O)NC(=NC3CCCC3)C23CCCN([S+](=O)([O-])c2cccs2)C3)c1 (configuration not stated)	-2%	0%	-19	-15%	nt	-2%
O=C(Nc1cc(F)cc(F)c1)N1CCC(CCNC(=O)C2(c3ccccc3)CC2)CC1	32µM*	50µM*	1	-11%	i	6%
Cc1ccccc1C(=O)N1CCC(N2C(=O)c3c(c(C)nn3-c3ccccc3)C2C2CC2)C1 (configuration not stated)	?	28µM*	-3	nt	nt	nt
C=CC(=O)Nc1cccc(Nc2nc(Nc3ccc(N4CCN(C(C)=O)CC4)cc3OC)ncc2C(F)(F)F)c1	nt	nt	-19	nt	nt	?
Cn1ccnc1CN1CCCC(NC(=O)c2ccc3c(c2)CCCO3)CC1 (configuration not stated)	-2%	?	7	13%	i	-22%
CCOc1ccc(C(=O)NCCn2cccc2-c2nc(-c3ccccc3)no2)cc1OCC	-11%	?	16	6%	i	-19%
COc1ccc(CNC(=O)c2nnn3c2CN(Cc2cccc(Cl)c2)C(=O)CC3)cc1OC	?	-26%	-12	6%	i	8%
O=C(NC1CCN(c2ccc3nnc(-c4ccccc4)n3n2)CC1)c1ccccc1Cl	?	?	4	nt	nt	nt
CCCc1ccc(S(=O)(=O)N2CCC(c3c[nH]c4c(C)cccc34)CC2)cc1	?	50µM*	13	-3%	i	10%
Cc1cccc(NC(=O)N2CCc3c(c4ccccc4n3C)C2)c1C	?	?	-7	-6%	i	-4%
Cc1nn2c(c1-c1ccccc1-c1ccccc1)N(Cc1ccc(O)cc1)CCC2	8.9µM*	7.9µM*	6	?	i	?
CCOc1ccccc1CN1C[C@@H]2C(=O)N(Cc3ccc4c(c3)OCO4)C(=O)[C@@H]2C1	?	?	7	-12%	i	5%
CCCC1CN(Cc2cccc(F)c2)C(=O)c2ccc(C)nc2O1 (configuration not stated)	?	50µM*	-5	nt	nt	nt
CC(C)C[C@@H]1N[C@H](C(=O)N2CCOCC2)Cc2cn(Cc3nccn3C)c3cccc1c23	-30%[174 µM]	-19%[172 µM]	-9	10%[87.6 µM]	i	0%[87.6 µM]
O=C(NC1CCCNC1)C1CCN(c2nc(-c3ccccc3)nc3c2CCC3)CC1 (configuration not stated)	45µM*	?	2	-10%	i	-4%
Cc1ncsc1C1N(C2CCNCC2)C(=O)C12CCCC2 (configuration not stated)	i	i	-4	?	i	0%[12.5 µM]
CC(C)c1ccc(CNC(=O)c2cc3n(n2)CC(c2ccc4c(c2)OCO4)OC3)cc1 (configuration not stated)	?	40µM*	-5	-20%	i	6%
SMILES	NIH3T3 tox	HEK cytotox	IP6K1 inhibitor	SNCA expr inhib	FLuc inh	HEK293 viab
O=C1COc2ccc(-c3ccccc3F)nc2CN1Cc1ccccc1	?	?	-3	-29%[87.6 µM]	i	3%[87.6 µM]
CC(C)Cn1c(=O)c(C(=O)Nc2ccc(F)cc2)nc2cccnc21	-14%[138 µM]	-25%[172 µM]	20	8%[87.6 µM]	nt	-6%[87.6 µM]
CC(C)Oc1ccc2c(NC(=O)c3cccnn3)nn(CC(F)(F)F)c2c1	?	?	0	?	i	-1%
Cc1ccc(C(=O)N2CCCC(N3C(=O)c4c(c(C)nn4-c4ccccc4)C3C)C2)cc1 (configuration not stated)	?	45µM*	2	nt	nt	nt
CCc1[nH]ncc1C(=O)N[C@H]1CC[C@H](Nc2nccc(-c3ccccn3)n2)C1	?	?	-5	-9%	i	-11%
O=C(Cc1ccsc1)N1CC(c2noc(COc3ccccc3)n2)C1	-21%	?	0	-16%	i	-3%
COc1ccc(-c2noc(N(C)Cc3ccccc3)n2)cc1OC	?	?	11	245%	?	-5%
CCC(C(=O)Nc1ccc2c(c1)CN(Cc1ccccc1Cl)C(=O)C(C)O2)c1ccccc1 (configuration not stated)	?	?	23	-19%	i	-15%
CC(C)C[C@@H]1N[C@H](C(=O)NC(C)C)Cc2cn(Cc3ccccn3)c3cccc1c23	45µM*	28µM*	3	?	i	?
CNC(=O)c1cc(C2CC2)nc2onc(C3CCN(C(=O)Nc4ccc(C)c(F)c4)C3)c12 (configuration not stated)	?	45µM*	-4	nt	nt	nt
Fc1cccc(NC2CCCN(Cc3cccn3-c3nccs3)C2)c1 (configuration not stated)	?	45µM*	15	19%	i	8%
Cc1cc(F)ccc1-c1[nH]nc2ncc(-c3ccsc3)nc12	20µM*	?	8	-13%[87.6 µM]	i	-12%[87.6 µM]
CCN1CCC(N2CCC3(CC2)NCCc2c3[nH]c3ccc(OC)cc23)CC1	32µM*	32µM*	-1	13%	i	1%[12.5 µM]
O=C(NCc1ccc2c(c1)OCO2)c1nc(-c2ccc(Cl)cc2)c2cnccn12	-25%	-26%	0	156%	25µM*	23%
